This passage reports growth results from PubChem BioAssay (NCI).

Compounds without any hit were thinned out: in the full panel of roughly 83,000, 20% have a hit.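 48-hour exposure, single concentration, 96-well plates; percent growth endpoint where 0 means no net growth. Active: below 10.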 Unmarked numbers belong to inactive results. Active and inactive are the calls of the source.

Test systems include NCI-H23 lung; NCI-H226 lung; NCI-H322M lung; HOP-62 NSCLC; NCI-H460 lung; HOP-92 NSCLC; NCI-H522 lung; A549/ATCC NSCLC; 786-0 renal; COLO 205 colon; DU-145 prostate; K-562 leukemia; MALME-3M melanoma; MDA-MB-231 breast; RXF 393 renal; SF-268 CNS; SF-295 CNS; SF-539 CNS; UACC-257 melanoma; M14 melanoma.
Holding throughout (test): NCI-60 one-dose screen, 48 h (100 = growth as untreated, 0 = no growth, -100 = all killed)
What all share (conditions): 10 µM unless noted

Consider `CC(=O)N1N=C(c2ccc(C(F)(F)F)c(F)c2)CC1c1[nH]c(C)c(C(=O)NCC(F)(F)F)c1C` (stereo not given), for which the growth with NCI-H23 lung was 78.8%; in the assay on NCI-H226 lung, 56.3%; with NCI-H322M lung, 74.6%; with HOP-62 NSCLC, 64.9%; in the assay with NCI-H460 lung, 52.1%; in the assay on HOP-92 NSCLC, 52.4%. Besides, the growth with NCI-H522 lung is 94.8%; in the assay with A549/ATCC NSCLC it was 55.8%; in the assay with 786-0 renal, 13.1%; in the assay with COLO 205 colon, 112%; in the assay with DU-145 prostate, 85.5%; in the assay on K-562 leukemia, 97.6%. Moreover, the growth with MALME-3M melanoma was 43.5%; with MDA-MB-231 breast, 38.8%; with RXF 393 renal, 31%; in the assay with SF-268 CNS, 60.7%; in the assay with SF-295 CNS it was 70.9%; with SF-539 CNS it was 56.3%. The growth was 91.6% with UACC-257 melanoma and 78.8% in the assay on M14 melanoma.

Turning to `O=c1c2ccccc2n2cnc3ccc(Cl)c1c32`, the growth in the assay with NCI-H23 lung is 86.2%; with NCI-H226 lung, 93.9%; with NCI-H322M lung it was 90.2%; in the assay with HOP-62 NSCLC, 93.1%; in the assay on NCI-H460 lung it was 58.5%; in the assay on HOP-92 NSCLC, 102%. Besides, the growth is 65.4% with NCI-H522 lung; 67.8% with A549/ATCC NSCLC; 73.3% with 786-0 renal; 91.8% in the assay on COLO 205 colon; 62.8% in the assay with DU-145 prostate; 97.2% in the assay with K-562 leukemia. In addition, the growth was 90.7% with MALME-3M melanoma; 90.7% with MDA-MB-231 breast; 69.8% in the assay with RXF 393 renal; 86.9% with SF-268 CNS; 85.9% in the assay with SF-295 CNS; 88.4% in the assay with SF-539 CNS. Moreover, the growth in the assay with UACC-257 melanoma is 95.7%; in the assay on M14 melanoma, 83.9%.

Take `Cc1ccccc1/C=C/C(=O)c1cccc(OCCCOc2cccc(C(=O)/C=C/c3ccccc3C)c2)c1`: the growth was 88.5% [3 µM] with NCI-H23 lung; 88.9% [3 µM] with NCI-H226 lung; 106% [3 µM] in the assay on NCI-H322M lung; 114% [3 µM] with HOP-62 NSCLC; 99.8% [3 µM] in the assay on NCI-H460 lung; 85.9% [3 µM] in the assay with HOP-92 NSCLC. The growth in the assay on NCI-H522 lung is 80.5% [3 µM]; in the assay with A549/ATCC NSCLC it was 86% [3 µM]; with 786-0 renal it was 103% [3 µM]; in the assay on COLO 205 colon, 110% [3 µM]; with DU-145 prostate, 102% [3 µM]; in the assay with K-562 leukemia it was 73.6% [3 µM]. The growth was 108% [3 µM] in the assay with MALME-3M melanoma; 94.8% [3 µM] in the assay with MDA-MB-231 breast; 98.3% [3 µM] in the assay on RXF 393 renal; 99.4% [3 µM] with SF-268 CNS; 90.6% [3 µM] in the assay with SF-295 CNS; 103% [3 µM] in the assay with SF-539 CNS. Moreover, the growth in the assay on UACC-257 melanoma and in the assay with M14 melanoma was 103% [3 µM] each time.

Turning to `O=C(/C=C/c1cccc(Cl)c1)c1cccc(OCCCOc2cccc(C(=O)/C=C/c3cccc(Cl)c3)c2)c1`, the growth in the assay with NCI-H23 lung was 89.2%; in the assay with NCI-H226 lung, 96.3%; in the assay with NCI-H322M lung, 106%; in the assay with HOP-62 NSCLC, 102%; with NCI-H460 lung, 103%; in the assay with HOP-92 NSCLC, 66.8%. For the same molecule, the growth with NCI-H522 lung is 87.4%; in the assay on A549/ATCC NSCLC it was 100%; in the assay on 786-0 renal it was 98.8%; in the assay on COLO 205 colon it was 106%; in the assay with DU-145 prostate, 108%; in the assay on K-562 leukemia it was 86.9%. For the same molecule, the growth with MALME-3M melanoma is 116%; in the assay on MDA-MB-231 breast it was 94.9%; in the assay with RXF 393 renal, 104%; with SF-268 CNS, 98.8%; in the assay with SF-295 CNS, 95.1%; with SF-539 CNS it was 106%. In addition, the growth is 102% in the assay with UACC-257 melanoma and 89.9% in the assay with M14 melanoma.

With `Fc1cnccc1C1CC(c2ccc(N3CCNCC3)cc2)=NN1` (stereo not given), the growth in the assay on NCI-H23 lung was 83.8%; with NCI-H226 lung it was 82.9%; with NCI-H322M lung, 89.3%; with HOP-62 NSCLC, 83.2%; in the assay on NCI-H460 lung, 94.9%; in the assay with HOP-92 NSCLC, 72.4%. In addition, the growth in the assay with NCI-H522 lung is 81.9%; in the assay on A549/ATCC NSCLC it was 76.2%; in the assay with 786-0 renal, 111%; in the assay with COLO 205 colon it was 95.7%; in the assay with DU-145 prostate, 107%; with K-562 leukemia, 77.9%. The growth was 93.4% in the assay on MALME-3M melanoma; 84.6% in the assay with MDA-MB-231 breast; 105% with RXF 393 renal; 107% in the assay on SF-268 CNS; 98% in the assay on SF-295 CNS; 104% in the assay with SF-539 CNS. Further, the growth in the assay on UACC-257 melanoma was 83.1%; in the assay with M14 melanoma it was 95.9%.

For the molecule `COc1ccc(-c2ccc(-c3ccc(C(=N)N)cc3)s2)cc1Cl`, the growth in the assay on NCI-H23 lung was 61.4%; in the assay on NCI-H226 lung it was 92.8%; in the assay with NCI-H322M lung, -35.5% (active); in the assay with HOP-62 NSCLC, 34.5%; in the assay with NCI-H460 lung, -66.4% (active); in the assay with HOP-92 NSCLC, 75.8%. Besides, the growth in the assay on NCI-H522 lung was -36.1% (active); with A549/ATCC NSCLC, -48.2% (active); in the assay with 786-0 renal, -83.1% (active); with COLO 205 colon, -36.1% (active); with DU-145 prostate it was -87.5% (active); in the assay on K-562 leukemia it was -36.8% (active). Moreover, the growth in the assay on MALME-3M melanoma was 57.5%; in the assay with MDA-MB-231 breast it was -60.7% (active); in the assay with RXF 393 renal, 60.7%; with SF-268 CNS, 20%; in the assay on SF-295 CNS, -37.5% (active); in the assay with SF-539 CNS, -59% (active). The results for the growth in the assay with UACC-257 melanoma and in the assay on M14 melanoma were 88.1% and 38.6%, respectively.

In the case of `c1cc2c(ccc3[nH]c(-c4ccc5[nH]ncc5c4)c4c(c32)CCCC4)n1`, the growth in the assay on NCI-H23 lung is 74.3%; in the assay on NCI-H226 lung, 58.6%; with NCI-H322M lung it was 92.2%; in the assay on HOP-62 NSCLC it was 42.5%; with NCI-H460 lung, 22.3%; with HOP-92 NSCLC, 40%. In addition, the growth was 47.4% with NCI-H522 lung; 32.5% with A549/ATCC NSCLC; 56% in the assay on 786-0 renal; 58% with COLO 205 colon; 66% in the assay with DU-145 prostate; 2.93% (active) with K-562 leukemia. For the same molecule, the growth is 35.9% in the assay on MALME-3M melanoma; 78.4% with MDA-MB-231 breast; 89.3% in the assay with RXF 393 renal; 62.3% with SF-268 CNS; 63.6% in the assay with SF-295 CNS; 62.9% in the assay with SF-539 CNS. Further, the growth was 74.9% in the assay on UACC-257 melanoma and 61.9% in the assay on M14 melanoma.
